About 14,000 (4.5%) of roughly 310,000 compounds showed an effect of 50% or more. The effect is printed as a negative number. Shown is part of a subset that was picked to be rich in strong results.
molecular target: human ether-à-go-go-related gene (hERG) potassium channel (human, UniProt Q12809); test: primary screen, population patch clamp on CHO cells stably expressing hERG; higher = less effect of the substance
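Note: peak tail current of the secondary pulse compared with the same well before compound.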

Chain of human ether-à-go-go-related gene (hERG) potassium channel (Q12809 whole entry, looked up): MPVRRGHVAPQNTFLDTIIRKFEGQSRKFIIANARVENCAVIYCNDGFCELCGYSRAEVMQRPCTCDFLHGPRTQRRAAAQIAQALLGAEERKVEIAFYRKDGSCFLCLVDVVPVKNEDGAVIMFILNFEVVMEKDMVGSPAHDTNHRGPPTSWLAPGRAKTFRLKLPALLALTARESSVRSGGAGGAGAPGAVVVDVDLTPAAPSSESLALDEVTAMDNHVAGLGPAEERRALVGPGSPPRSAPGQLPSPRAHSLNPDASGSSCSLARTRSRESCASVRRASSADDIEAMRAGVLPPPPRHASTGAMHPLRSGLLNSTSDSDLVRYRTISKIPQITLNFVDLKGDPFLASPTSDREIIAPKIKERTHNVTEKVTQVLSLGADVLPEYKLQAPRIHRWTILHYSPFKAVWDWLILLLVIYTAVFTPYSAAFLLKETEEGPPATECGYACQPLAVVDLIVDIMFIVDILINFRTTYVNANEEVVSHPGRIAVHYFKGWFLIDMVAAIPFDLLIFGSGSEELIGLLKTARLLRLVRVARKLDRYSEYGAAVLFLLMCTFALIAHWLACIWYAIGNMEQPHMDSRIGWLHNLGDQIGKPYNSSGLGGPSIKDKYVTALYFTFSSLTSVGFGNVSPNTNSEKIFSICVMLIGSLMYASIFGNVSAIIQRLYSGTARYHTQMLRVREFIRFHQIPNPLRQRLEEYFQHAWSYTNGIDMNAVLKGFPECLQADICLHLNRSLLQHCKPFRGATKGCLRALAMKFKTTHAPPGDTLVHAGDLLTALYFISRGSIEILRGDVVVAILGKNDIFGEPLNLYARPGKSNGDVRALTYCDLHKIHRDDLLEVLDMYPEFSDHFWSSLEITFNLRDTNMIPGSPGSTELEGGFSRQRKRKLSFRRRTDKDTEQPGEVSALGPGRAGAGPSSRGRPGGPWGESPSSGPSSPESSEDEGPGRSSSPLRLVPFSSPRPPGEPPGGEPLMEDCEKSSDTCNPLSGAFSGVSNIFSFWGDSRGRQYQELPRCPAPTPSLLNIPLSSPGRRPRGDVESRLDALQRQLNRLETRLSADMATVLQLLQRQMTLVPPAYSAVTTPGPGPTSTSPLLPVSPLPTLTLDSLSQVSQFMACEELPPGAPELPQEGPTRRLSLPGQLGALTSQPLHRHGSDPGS

SMILES	hERG current change (%, negative = inhibition) at 10uM
Cc1csc(NC(=O)CS(=O)(=O)c2ccccc2)n1	-18.1%
COCC1CCN(Cc2nc(-c3ccc4c(c3)OCO4)no2)C1 (stereo not shown)	-17.1%
O=C(NCC1CCCO1)c1cc2c([nH]c3ccccc32)c(-c2cccc(Cl)c2)n1 (stereo not shown)	-20.5%
COc1ccc(C(=O)C2CCCN(Cc3ccc(Sc4nncn4C)o3)C2)cc1F (stereo not shown)	-15.4%
O=c1[nH]c2ccccc2c(O)c1-[n+]1ccccc1.[Cl-]	22.5%
CCOC(=O)COn1c(=O)c(=O)n(OC)c2ccccc21	17.8%
Cn1c(SCC(=O)Nc2nccs2)nnc1-c1ccco1	-5.22%
NC(=O)c1ccc(NCc2ccco2)c([N+](=O)[O-])c1	6.16%
Cc1ccc(NC(=O)CCNC(=O)c2ccc(Cl)cc2)cc1F	9.19%
O=C(NCCNC(=O)c1ccc(-c2ccc(Cl)c(Cl)c2)o1)c1cnccn1	-71.6%
Cc1ccc(N2CCN(c3ccc(NC(=O)CCC(=O)O)cc3)CC2)cc1	19.6%
CN1CCN(c2oc(Cc3cccc4ccccc34)nc2C#N)CC1	-9.75%
CCCCN(C)C(=O)c1nc2ccccn2c1CNCCCn1ncc2ccccc21	-55%
Cc1ccc(S(=O)(=O)NCC(=O)N(c2ccccc2)C(C(=O)NCc2ccccc2)c2ccco2)cc1 (stereo not shown)	-6.04%
CN1CCN(C(=O)CN(C)S(=O)(=O)c2cc(Cl)ccc2Cl)CC1	4.23%
Nc1nc(NCc2ccco2)nc(N2CCN(Cc3ccccc3)CC2)c1[N+](=O)[O-]	-41.9%
CC1=NN(C(=O)c2cccc(Cn3nc(C)c([N+](=O)[O-])c3C)c2)C(O)(C(F)(F)F)C1 (stereo not shown)	0.484%
Cc1ncc([N+](=O)[O-])n1CCOC(=O)NC(Nc1ccc(F)cc1)C(Cl)(Cl)Cl (stereo not shown)	-54.6%
COc1cc(OC)cc(C(=O)NCC(=O)N2CCCCC2)c1	9.25%
COc1ccc(C)cc1NC(=O)CCN1CCCC1	2.36%
Cc1cccc(N2CCN(S(=O)(=O)c3cc(-c4cc(C)no4)ccc3C)CC2C)c1 (stereo not shown)	18.9%
COc1cccc2c1OCC(CN1CCN(Cc3ccccc3)C(CCO)C1)=C2 (stereo not shown)	-47.6%
O=C(O)CCC(=O)NNC(=O)COc1cccc(Cl)c1	2.84%
O=C(CN1C(=O)C2CC=C(Cl)CC2C1=O)Nc1ccc(C(=O)O)cc1 (stereo not shown)	3.39%
c1ccc(-c2ccc(-c3ccncn3)cc2)cc1	23.6%
O=C(CCc1ccccc1)Nc1ncc([N+](=O)[O-])s1	2.96%
Clc1ccc(OCc2nc(-c3ccccn3)n[nH]2)cc1	-55.6%
NC(=O)c1ccc(-c2nnn(CC(=O)Nc3cccc(S(=O)(=O)N4CCCC4)c3)n2)cc1	4.54%

Reference: PMC4336329 (PLoS ONE, 2015)
